An excerpt weighted towards active compounds, which were near 21% of everything screened.
VP16 counter – Gal4-VP16 reporter inhibition counter-screen. Potency, µM (top dose mostly 53.6 µM), without a hit: at the highest dose activity, negative = inhibition, hits mostly inhibitors. Drosophila S2 Gal4-VP16 UAS-luciferase, luminescence, 20 h. 310,000 tested, 3.5% active;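 further: Gal4-VP16 expression switched on by copper sulfate through the metallothionein promoter; potency means the concentration at half of the fitted maximal effect; nearly all actives have a fitted effect of over 50% in size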
TDP1 cell CPT – growth inhibition of DT40 Tdp1-/-;hTDP1 cells with camptothecin (screen for TDP1 inhibitors) | chicken DT40 Tdp1-/-;hTDP1 cells + 20 nM CPT, ATP luminescence, 48 h | Potency, µM (highest dose often 46.2 µM), for the others: top-dose activity change, negative = growth inhibition, usual class: inhibitors | 420,000 tested, 12% active; further: potency means the concentration at half of the fitted maximal effect; nearly all actives have a fitted effect of over 55% in size
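Chicken DT40 Tdp1-/- cells complemented with human TDP1, 400 cells/well, exposed to compounds plus 20 nM camptothecin for at least 48 h at 37 C; viability read as ATP content by CellTiter-Glo luminescence.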
RORgamma inh – blocks mouse ROR gamma transcriptional activity | AID 2551 | 310,000 tested, 5.4% active | P51450 | Potency, µM (titrated, usually from 53.6 µM), without a hit: top-dose activity change, negative = inhibition, hits mostly inhibitors | Drosophila S2 Gal4-RORgamma UAS-luciferase reporter, 20 h; further: potency means the concentration at half of the fitted maximal effect; nearly all actives have a fitted effect of over 60% in size
Target sequence (P51450 whole entry, looked up, the tested form may be a part): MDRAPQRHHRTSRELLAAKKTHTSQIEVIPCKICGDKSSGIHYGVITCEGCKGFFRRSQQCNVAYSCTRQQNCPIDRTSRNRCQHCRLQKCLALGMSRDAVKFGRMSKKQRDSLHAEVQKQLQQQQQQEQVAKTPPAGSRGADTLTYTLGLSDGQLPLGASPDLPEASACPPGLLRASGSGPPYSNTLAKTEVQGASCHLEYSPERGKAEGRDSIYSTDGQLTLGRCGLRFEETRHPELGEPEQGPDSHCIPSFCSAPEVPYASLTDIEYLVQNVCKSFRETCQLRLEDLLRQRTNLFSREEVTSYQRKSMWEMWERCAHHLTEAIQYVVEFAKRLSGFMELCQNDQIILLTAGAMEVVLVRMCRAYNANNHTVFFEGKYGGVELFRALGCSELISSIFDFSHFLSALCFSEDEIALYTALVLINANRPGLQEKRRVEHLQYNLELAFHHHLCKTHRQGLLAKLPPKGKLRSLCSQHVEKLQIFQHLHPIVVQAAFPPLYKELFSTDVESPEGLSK
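Using a luciferase readout, inhibitors were identified by reduced reporter activity in Drosophila cells coexpressing a copper-inducible Gal4–ROR gamma fusion and UAS-driven Photinus luciferase, incubated 20 hr after 700 uM copper sulfate.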
IL1B secr inh – inhibitors of inflammasome signaling (IL-1 beta secretion); 360,000 tested, 4.7% active; activity change, % at 57.5 µM; THP-1 LPS/ATP IL-1B secretion, AlphaLISA, 16 h; hits give low values; in the data active means activity change below about -50%; inconclusive means mostly about -30% to -49%
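THP-1 cells pretreated 1 hr with compounds (up to 57.5 uM final), then stimulated with LPS (250 ng/mL final) plus ATP (1.25 mM final); secreted IL-1B measured by AlphaLISA after 16 hr, decreased signal indicating inhibition.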
TDP1 cell noCPT – qHTS for Inhibitors of human tyrosyl-DNA phosphodiesterase 1 (TDP1): qHTS in cells in absence of CPT. DT40 Tdp1-/- hTDP1 cells, no CPT, ATP luminescence, 48 h. Potency, µM (series often up to 46.2 µM), inactives show at the top dose activity change, negative = growth inhibition, most hits filed as inhibitors. 420,000 tested, 15% active. AID 686978, 2013; further: potency means the concentration at half of the fitted maximal effect; nearly all actives have a fitted effect of over 55% in size
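No-CPT arm: Tdp1-/-;hTDP1 DT40 cells (400/well) plus compounds, incubated ≥48 hr at 37 °C. Readout CellTiter-Glo luminescence.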
ELG1 repair inh – blocks ELG1-dependent DNA repair in HEK293T cells; HEK293T ELG1-luciferase reporter, luminescence, 16 h; DNA damage induced by 5-fluorouridine; Potency, µM (top dose mostly 46.1 µM), without a hit: at the top dose activity change, negative = inhibition, actives largely listed as inhibitors; 330,000 tested, 2.3% active; AID 504467; further: potency means the concentration at half of the fitted maximal effect; nearly all actives have a fitted effect of over 55% in size
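Quantitative HTS, concentration-response format. 2,000 cells/well co-treated with 5-fluorouridine and compound, 16 hr in 5% CO2 at 37 °C; ONE-Glo luminescence read after 30 min.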
* hit, by the source's call; ? = inconclusive; . = no result shown; ! = not confirmed by another sample; [ ] = another dose, or the depositor's remark. Unless noted, the call rests on the fitted dose curve; in most records, active means well fitted curve in the direction sought with a large enough effect; inconclusive means small, poorly fitted or top-dose-only effect, or another doubt; inactive means no such curve, though single readings can be large; an effect the other way counts as inactive or inconclusive. On the % scale 0 is the no-effect control and ±100 the full control effect.

SMILES | VP16 counter | TDP1 cell CPT | RORgamma inh | IL1B secr inh | TDP1 cell noCPT | ELG1 repair inh
O=c1cc(S(=O)(=O)Cc2ccccc2)[nH]c(=O)[nH]1 | . | -0.2% | . | -5.5 | 7.0% | .
N#C/C(=C\c1cn(CCOc2ccccc2F)c2ccccc12)C(=O)NCc1cccs1 | -23.5% | -45.1% | -10.3% | -8.5 | ? | 14.2%
OC(COCc1ccc(Cl)cc1)CN1CCCCC1 (stereo not drawn) | -10.5% | 4.7% | -13.5% | -2.8 | -1.0% | 18.5%
CC1=CCCC(C)(C)C1/C=C/C(C)=N/NC(=O)c1ccncc1 (stereo not drawn) | ? | ? | 2.82µM* | 82.1 | ? | -21.3%
COc1ccc2nc(C)cc(Nc3ccc(C)cc3)c2c1 | 0.1% | 5.8µM* | 8.1% | ? | ? | -29.0%
Cc1ccc(OCCn2cc(/C=C(\C#N)C(=O)NCC3CCCO3)c3ccccc32)cc1C (stereo not drawn) | -9.3% | 13µM* | 40.8% | -5.6 | 7.31µM* | ?
COc1ccc(C(c2nnnn2Cc2ccccc2)N2CCN(c3ccccc3)CC2)cc1 (stereo not drawn) | 10.4% | -6.0% | -4.2% | 6.7 | -8.1% | -21.7%
O=C(CSc1nc2ccccc2c(=O)n1CCCN1CCOCC1)Nc1ccccc1OC(F)F | . | 18.4µM* | . | -23.8 | 20.6µM* | ?
COc1ccccc1NC(=O)CN(c1ccc(C23CC4CC(CC(C4)C2)C3)cc1)S(C)(=O)=O | 1.1% | 13µM* | 27.6% | -2.2 | 14.6µM* | 25.3%
O=C(NN(C(=O)c1ccccc1)c1cccs1)c1ccccc1 | . | -13.2% | . | -6.8 | ? | .
COCCNC(=O)C(c1ccc(C)o1)N(Cc1ccco1)C(=O)c1snc(C(N)=O)c1N (stereo not drawn) | 20.0% | -8.9% | -11.6% | 15.3 | -12.3% | -28.0%
Cc1cccc(N2CCN(C(=O)C3CCN(S(=O)(=O)c4c(C)noc4/C=C/c4ccccc4F)CC3)CC2C)c1 (stereo not drawn) | . | 10.3µM* | . | . | 6.51µM* | .
O=c1cc(-c2ccc(F)cc2F)[nH]c2ccccc12 | -1.7%[96.6 µM] | . | 8.91µM*! | . | . | 1.6%
Cc1nc2c(C(=O)N3CCCCC3)cnn2c(C)c1Cc1ccccc1F | -14.3% | ? | -27.9% | -1.1 | 15.8µM* | ?
Cc1ccc(C)c2[nH]c(=O)c(C(c3nnnn3CCc3ccccc3)N3CCOCC3)cc12 (stereo not drawn) | -3.6% | ? | 22.0% | -19.3 | ? | -9.7%
CCC(=O)c1cc(F)c(N2CCN(C(=O)c3ccco3)CC2)cc1C | ? | ? | ? | 20.8 | 29.1µM* | 35.3%
COc1ccccc1OCc1ccc(C(=O)N2CCN(C(=O)c3ccco3)CC2)cc1 | -1.6% | -4.8% | 6.5% | 1.1 | -26.2% | ?
CC(=O)N1C[C@H]2CON(C)[C@H]2C[C@H]1c1cccc(-c2ccccc2C)c1 | . | -17.4% | . | 4.6 | -29.5% | .
Cc1cccc(N2CCN(C(=O)Cc3ccc(-n4c(=O)[nH]c5ccsc5c4=O)cc3)CC2)c1C | 1.3% | -19.3% | 29.9% | -7.3 | ? | 18.4µM*
O=C(NCc1ccc(Cl)cc1)C1CCN(c2ncnc3c2nc2n3CCCCC2)CC1 | . | 1.0% | . | . | -2.4% | .
O=C(c1ccc(Br)cc1)N1CCCC1 | -1.4% | -11.8% | -1.2% | 0.0 | 1.5% | .
CCN1CCN(Cc2ccc(NC(=O)c3ccc(C)c(NC(=O)c4nccn4C)c3)cc2C(F)(F)F)CC1 | ? | -24.6% | ? | -58.5* | -29.1% | -5.5%
COc1cccc(C(=O)NCC2Cc3c(F)ccc(-c4ncccn4)c3O2)c1OC (stereo not drawn) | . | -7.0%[9.04 µM] | . | . | ? | .
CCNc1ncc2nc(C)c(=O)n(Cc3cccs3)c2n1 | 3.2% | -4.1% | -36.0% | . | -23.4% | .
O=S(=O)(c1ccccc1)c1nc(-c2ccccc2)oc1N1CCOCC1 | 31.7% | ? | -26.6% | 25.8 | -3.6% | 12.1%

Compound activity deposited in PubChem by National Center for Advancing Translational Sciences (NCATS).
